Assay [1] deals with Glutathione peroxidase 1 (Homo sapiens) (UniProt P07203). As to the kind of experiment: Primary qHTS Assay for Inhibitors of Recombinant Selenoprotein Glutathione Peroxidase 1 (GPX1) (AID 1845191). Note: nearly all actives have a fitted effect of over 65% in size. In a few lines:
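NADPH consumption tracked by fluorescence at 340/450 nm between t=0 and t=15 min, room temperature. Final mix: 10 nM GPX1, 100 nM glutathione reductase, 1 mM GSH, 0.5 mM NADPH, 0.5 mM cumene hydroperoxide, 0.01% BSA; 30 min compound–enzyme preincubation.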
(qHTS replaces the single test concentration by a dilution series.)

For assay [2], the target named is Phospholipid hydroperoxide glutathione peroxidase GPX4 (Homo sapiens) (UniProt P36969). Description: Primary qHTS Assay for Inhibitors of Recombinant Selenoprotein Glutathione Peroxidase 4 (GPX4) (AID 1845192). Note: series mostly up to about 50 µM; % is set by controls: 0 for no effect and ±100 for the full control effect; nearly all actives have a fitted effect of over 65% in size. The essentials:
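NADPH consumption followed by fluorescence at 340/450 nm, t=0 and after 15 min at room temperature. Reaction started with cumene hydroperoxide (0.5 mM final) after 30 min compound–GPX4 preincubation; final 200 nM GPX4, 100 nM GR, 1 mM GSH, 0.5 mM NADPH.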

The target in assay [3] is Luciferin 4-monooxygenase (Photinus pyralis) (UniProt P08659). As to the kind of experiment: Primary firefly luciferase (FLuc) qHTS assay for identification of artifact compounds. (AID 1845220).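 For activity change, negative = inhibition: series mostly up to about 54 µM; plate controls were DMSO vehicle for no effect and no enzyme for full effect.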 Note: nearly all actives have a fitted effect of over 60% in size. The essentials: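 Cell-free, 1536-well qHTS. Buffer pH 7.6 with 0.01% Tween-20 and 0.05% BSA; 10 uM D-luciferin, 10 uM ATP; 10 nM P. pyralis luciferase; luminescence after 5 min.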

The nature of assay [4]: Primary fluorescence-based thiol-reactive (MSTI) qHTS assay for identification of artifact compounds. (AID 1845221).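 For activity change, negative = thiol reactive: series mostly up to about 54 µM; thiol-reactive compounds lower the probe fluorescence signal.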 Note: nearly all actives have a fitted effect of over 65% in size. Note: potency is the fitted concentration of half-maximal effect. The essentials: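 In PBS pH 7.4 with 2% DMSO, each compound met 4 uM MSTI for one hour at ambient temperature, shielded from light, before fluorescence detection.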

A number with no mark means an inactive call. Inconclusive results are not listed. Calls of active or inactive are those of the source. Calls come from the whole dose curve; as a rule, active = well fitted curve in the direction sought with a large enough effect; inconclusive = small, poorly fitted or top-dose-only effect, or another doubt; inactive = no such curve, though single readings can be large; an effect the other way counts as inactive or inconclusive. *1 amine or outer side, *2 acyl side, *3 side chain or, on linkers, in order; H or OH if unused. Where a SMILES comes first, the peptide text is derived from it. [ ]: non-standard residue; d: D form. The star is where a group is joined. ξ: configuration not given here. X9 = CCC(C)(N*)C(=O)C1CC[C@@H](C(=O)N[C@@H](Cc2ccccc2)C(=O)NCC(=O)O)N1; X8 = O=C([C@@H]1CC(O)CN1[*:1])[*:2]; aIle = CC[C@@H](C)[C@H](N)C(=O)O; Thr(3ξ) = CC(O)[C@H](N)C(=O)O; ξIva = CCC(C)(N)C(=O)O; Aib = CC(C)(N)C(=O)O

Phospholipid hydroperoxide glutathione peroxidase GPX4 (Homo sapiens), sequence (P36969 whole entry, looked up): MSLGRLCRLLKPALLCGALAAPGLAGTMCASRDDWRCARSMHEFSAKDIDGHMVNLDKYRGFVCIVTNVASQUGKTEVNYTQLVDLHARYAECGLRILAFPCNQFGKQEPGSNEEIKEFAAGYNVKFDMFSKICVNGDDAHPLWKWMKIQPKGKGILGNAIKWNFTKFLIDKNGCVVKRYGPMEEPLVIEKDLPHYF
Glutathione peroxidase 1 (Homo sapiens), sequence (P07203 whole entry, looked up): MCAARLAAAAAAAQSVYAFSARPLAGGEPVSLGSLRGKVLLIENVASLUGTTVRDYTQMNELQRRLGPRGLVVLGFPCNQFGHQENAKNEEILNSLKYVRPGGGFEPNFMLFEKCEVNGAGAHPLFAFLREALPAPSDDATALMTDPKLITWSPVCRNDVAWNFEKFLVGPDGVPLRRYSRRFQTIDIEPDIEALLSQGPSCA

For `CC(=O)NC1CC(=O)C23C(=O)NC(Cc4c[nH]c5ccccc45)C2C(C)=C(C)C(O)C3/C=C/CC(C)/C=C(/C)C(O)C1O` (configuration not stated), the Potency result in assay [1], in assay [2], in assay [3] and in assay [4] was “inactive” throughout.

`C=CC(C)(O)CC/C=C(\C)C(=O)O[C@@H]1[C@@H](O)[C@H](OC(C)(C=C)CC/C=C(\C)C(=O)O[C@@H]2O[C@H](CO)[C@@H](O)[C@H](O)[C@H]2O)O[C@H](CO)[C@H]1OC(=O)/C(C)=C/CCC(C)(O)C=C` (some centres not stated): the Potency entry in assay [1] and in assay [2] was “inactive” in each case. Further, the activity change, negative = inhibition in assay [3] is 0.429% [at 11.6 µM]. The activity change, negative = thiol reactive in assay [4] was 71.6% [at 11.5 µM].

As to `Cc1oc(S(=O)(=O)N2CCCCC2)cc1NC(=O)Nc1ccccc1`, the Potency entry in assay [1], in assay [2], in assay [3] and in assay [4] was “inactive” in each case.

Consider `COc1ccc(Oc2c(Cl)cnn(C3c4ccccc4-c4ccccc43)c2=O)cc1`, for which the Potency entry in assay [1], in assay [2], in assay [3] and in assay [4] was “inactive” each time.

On to `CC(C)=CCC[C@](C)(O[C@@H]1O[C@H](CO[C@@H]2O[C@@H](CO)[C@H](O)[C@H]2O)[C@@H](O)[C@H](O)[C@H]1O)[C@H]1CC[C@]2(C)[C@@H]1[C@H](O)C[C@@H]1[C@@]3(C)CC[C@H](O[C@@H]4O[C@H](CO)[C@@H](O)[C@H](O)[C@H]4O[C@@H]4O[C@H](CO)[C@@H](O)[C@H](O)[C@H]4O)C(C)(C)[C@@H]3CC[C@]12C`, for which the Potency entry in assay [1], in assay [2], in assay [3] and in assay [4] was “inactive” in each case.

For the molecule `CC1(C)CC[C@]2(C(=O)O)CC[C@]3(C)C(=CCC4[C@@]5(C)C(=O)C[C@H](O)[C@@](C)(CO)C5CC[C@]43C)[C@@H]2C1` (some centres not stated), the Potency entry in assay [1], in assay [2], in assay [3] and in assay [4] was “inactive” throughout.

As for `C[C@@]1(C(=O)O)CCC[C@@]2(C)C3=CC[C@H]4C[C@@]3(CC[C@H]12)CC4(O)CO` (some centres not stated), the Potency result in assay [1], in assay [2], in assay [3] and in assay [4] was “inactive” each time.

Turning to `CC(=O)O[C@@H]1[C@H](O[C@@H]2OC[C@](O)(CO)[C@H]2O)[C@@H](O[C@@H]2O[C@@H](C)[C@H](O)[C@@H](O[C@@H]3O[C@H](CO)[C@@H](O)[C@H](O)[C@H]3O)[C@H]2O)[C@H](OC(=O)[C@]23CCC(C)(C)C[C@H]2C2=CCC4[C@@]5(C)C[C@H](O)[C@H](O[C@@H]6O[C@H](C(=O)O)[C@@H](O)[C@H](O)[C@H]6O)[C@@](C)(C(=O)O)C5CC[C@@]4(C)[C@]2(C)CC3)O[C@@H]1C` (some centres not stated), the Potency entry in assay [1] and in assay [2] was “inactive” throughout. In assay [3], the outcome is “inactive [at 11.6 µM]”. Moreover, in assay [4], the activity change, negative = thiol reactive is 238% [at 11.5 µM].

Turning to `CC1OC(OC2C(OC3C(O[C@H]4CC[C@@]5(C)C(CC[C@]6(C)C5CC=C5C7CC(C)(C)CC(O)[C@]7(C)CC[C@]56C)C4(C)C)OC(C(=O)O)C(O)C3O)OCC(O)C2O)C(O)C(O)C1O` (some centres not stated), the Potency result in assay [1] and in assay [2] was “inactive” in each case. Besides, in assay [3], the activity change, negative = inhibition is 4.47% [at 11.6 µM]. The activity change, negative = thiol reactive in assay [4] was 167% [at 11.5 µM].

As to `C=C1[C@H](OC(C)=O)[C@H]2[C@@H](OC(C)=O)C(C)C[C@]2(OC(C)=O)C(=O)[C@H](C)/C=C/C(C)(C)C(=O)[C@H](OC(=O)C(C)C)[C@H]1OC(C)=O` (some centres not stated), the Potency entry in assay [1], in assay [2], in assay [3] and in assay [4] was “inactive” throughout.

Consider `CC[C@@H](C)[C@H](NC(=O)C(C)(C)NC(=O)[C@H](CCC(N)=O)NC(=O)C(C)(CC)NC(=O)[C@H](Cc1c[nH]c2ccccc12)NC(C)=O)C(=O)N[C@H](C(=O)NC(C)(C)C(=O)N[C@@H](CC(C)C)C(=O)NC(C)(C)C(=O)N1CCC[C@H]1C(=O)N[C@@H](CCC(N)=O)C(=O)NC(C)(C)C(=O)N1CC(O)C[C@H]1C(=O)NC(C)(CC)C(=O)C1CC[C@@H](C(=O)N[C@@H](Cc2ccccc2)C(=O)NCC(=O)O)N1)C(C)O` (some centres not stated) (Ac-W[ξIva]Q[Aib][aIle][Thr(3ξ)][Aib]L[Aib]PQ[Aib][X8]-X9), for which the Potency result in assay [1] and in assay [2] was “inactive” each time. In addition, the activity change, negative = inhibition in assay [3] was -13.1% [at 6.45 µM]. Besides, in assay [4], the activity change, negative = thiol reactive is -2.24% [at 6.41 µM].

As for `CCC(C)C1NC(=O)C2C(C)CCN2C(=O)C(CC(O)CO)OC(=O)CCNC(=O)C(C)N(C)C(=O)C(C(C)C)N(C)C1=O` (configuration not stated), the Potency entry in assay [1], in assay [2], in assay [3] and in assay [4] was “inactive” each time.

`CC(NC(=O)[C@H](Cc1ccccc1)NC(=O)OCc1ccccc1)C(=O)CF` (some centres not stated): the Potency result in assay [1], in assay [2], in assay [3] and in assay [4] was “inactive” in each case.

As for `CC1(C)CC[C@]2(C(=O)O[C@@H]3O[C@H](CO[C@@H]4O[C@H](CO[C@@H]5O[C@H](CO)[C@H](O)[C@H](O)[C@H]5O)[C@@H](O)[C@H](O)[C@H]4O)[C@@H](O)[C@H](O[C@@H]4O[C@H](CO)[C@@H](O)[C@H](O)[C@H]4O)[C@H]3O)[C@H](O)C[C@]3(C)C(=CCC4[C@@]5(C)CC[C@H](O[C@@H]6OC[C@@H](O)[C@H](O)[C@H]6O)[C@@](C)(C(=O)O)C5CC[C@]43C)[C@@H]2C1` (some centres not stated), the Potency result in assay [1] and in assay [2] was “inactive” in each case. Besides, the outcome in assay [3] is “inactive [at 11.6 µM]”. Besides, the activity change, negative = thiol reactive in assay [4] was 27.9% [at 11.5 µM].

Turning to `COc1ccc(C2(O)c3c(ccc4c3OC(C)(CCC=C(C)C)C=C4)NC(=O)C2OC)cc1` (configuration not stated), the Potency entry in assay [1], in assay [2], in assay [3] and in assay [4] was “inactive” in each case.

As to `CC1(C)CC[C@]2(C(=O)O)CC[C@]3(C)C(=CCC4[C@@]5(C)C[C@H](O)[C@H](O[C@@H]6O[C@H](CO)[C@@H](O)[C@H](O)[C@H]6O)[C@@](C)(CO)C5[C@H](O)C[C@]43C)[C@@H]2C1` (some centres not stated), the Potency entry in assay [1], in assay [2], in assay [3] and in assay [4] was “inactive” throughout.

Turning to `COc1cnc(-n2cnc(C)n2)c2[nH]cc(C(=O)C(=O)N3CCN(C(=O)c4ccccc4)CC3)c12`, the Potency entry in assay [1], in assay [2], in assay [3] and in assay [4] was “inactive” each time.

With `COc1cc2c(cc1O)CC(O)(CO)C(CO)C2c1ccc(OC2OC(CO)C(O)C(O)C2O)c(OC)c1` (configuration not stated), the Potency result in assay [1], in assay [2] and in assay [3] was “inactive” each time. Further, in assay [4], the Potency was 10.3 µM (active).

For the origin of these results see PubChem BioAssay (NCATS).
